Structures are written as SMILES.
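Also: KINOMEscan kinase panel screen.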

The subject of one experiment is CASK. The following applies: concentration: 1 μM, replicates: in singlicate; n = 1.
For the compound `COc1cc(Nc2ccnc3cc(-c4ccncc4)ccc23)cc(OC)c1OC.Cl` [GW494610], the “%Inh” value stood at 15%.
On the same count and under the same terms, the result for `COc1cccc(-c2nc(-c3ccccc3)[nH]c2-c2ccncc2)c1` [SB-610250] reads 15%.
Still for that read-out and setting: next, `O=C1NC(=O)C(c2ccccc2Cl)=C1Nc1cccc(Cl)c1` [SB-342409]: 39%; `O=C(O)C(F)(F)F.O=c1[nH]ccc2nc(N[C@@H]3CCNC3)nc(Nc3cc(Cl)cc(Cl)c3)c12` [GSK2188764]: 19%.

A further experiment has as its system T1, CDC2L1.
T1 construct: gene CDK11B
The following applies: concentration: 1 μM, replicates: in singlicate; n = 1.
Take `O=C(Nc1n[nH]c2cc(-c3cccs3)ccc12)C1CC1` [SB-731284]: the “%Inh” value is reported as 0%.
Take `Fc1cc(Cl)ccc1Nc1ccnc2cc(-c3ccc(CN4CCSCC4)o3)ccc12` [GW560106]: the “%Inh” value worked out at 0%.
Still for that read-out and setting: the result for `Fc1cc(Cl)ccc1Nc1ccnc2cc(-c3ccc(CN4CCOCC4)o3)ccc12` [GW560109] reads 0%; that for `COc1ccc(NC(=O)c2ccoc2)cc1-c1ccc(C(=O)NCC2CC2)cc1` [GW810437], 14%.
Consider `COC(=O)Nc1nc2ccc(Oc3ccc(CC(=O)Nc4cc(C(F)(F)F)ccc4F)cc3)cc2[nH]1` [GW680903], for which the “%Inh” value is given as 0%.
For `O=C(Nc1n[nH]c2nc(-c3cccc(O)c3)ccc12)C1CC1` [SB-711805], the “%Inh” value is on record as 0%.
Same read-out and setting: next, `Cc1cccc(Nc2nc(N[C@H]3CCCC[C@H]3N)ncc2C(N)=O)c1.Cl` [GSK986310]: 0%.
Same read-out and setting: the result for `CCn1c(-c2nonc2N)nc2c(-c3ccccc3)ncc(OCCCN)c21.O=C(O)C(F)(F)F.O=C(O)C(F)(F)F` [GSK260205] reads 0%.
In the case of `COc1ccc(C)c(Nc2ccnc(Nc3ccc(-c4cnc[nH]4)cc3)n2)c1.Cl` [GW784041], the “%Inh” value amounted to 8%.

(Values after PMC5540273 (PLoS ONE, 2017).)
